Reference: PubChem BioAssay (NCI)
About 83,000 compounds went through this panel and 20% of them were active in at least one assay; those are over-represented in the sample as a whole.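 96-well plates, one dose, 48 hours. Percent growth reported; active if below 10.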 Calls of active or inactive are those of the source.

Each molecule was assayed on HL-60(TB) leukemia (assay: NCI-60 one-dose screen, 48 h (100 = growth as untreated, 0 = no growth, -100 = all killed)). Conditions: 10 µM unless noted.

| SMILES | growth |
| --- | --- |
| O=C1Nc2cc(-c3ccc(NC(=O)c4cccs4)cc3)ccc2/C1=C/c1ccc[nH]1 | 90.9% (inactive) |
| Cc1ccc([C@H]2C(C(=O)c3ccc(Cl)cc3)C3(N[C@@H]2c2ccccc2)C(=O)Nc2ccccc23)cc1 (stereo not given in full) | -22.2% (active) |
| O=C(NO)c1ccc(CNc2nc(-c3ccccc3)c3ccccc3n2)cc1 | -4.14% (active) |
| COc1ccc(-c2ccnc(SCc3cc4ccccc4[nH]c3=O)n2)cc1 | 34.1% (inactive) |
| O=C(c1ccc(O)cc1)C1[C@H](c2ccc(Cl)cc2)[C@@H](c2ccccc2)NC12C(=O)Nc1ccccc12 (stereo not given in full) | -33.3% (active) |
